Experimental findings from PubChem BioAssay (NCI) are described below.

A short description of assay [1]: NCI Yeast Anticancer Drug Screen. Data for the rad50 strain (AID 155).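 Also: 0% = growth of vehicle-only cultures of the same strain.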 The settings on record: S. cerevisiae rad50 strain growth inhibition, hits give high values. The method in brief:
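Compounds were tested on a yeast strain with an engineered DNA damage repair alteration; the reported value is growth inhibition normalised to vehicle treatment.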

Assay [2] in a line: NCI Yeast Anticancer Drug Screen. Data for the mec2-1 strain (AID 157). The settings on record: S. cerevisiae mec2-1 strain, hits give high values. The method in brief: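 Mutant yeast (mec2-1) grown with compound; growth inhibition relative to vehicle control reported.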
Assay [3] in a line: NCI Yeast Anticancer Drug Screen. Data for the sgs1 mgt1 strain (AID 161).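 Also: 0% = growth of cultures given vehicle only.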 The settings on record: S. cerevisiae sgs1 mgt1 strain, hits give high values. The method in brief: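 This yeast growth screen uses a strain with defined DNA-repair lesions; compound-treated growth is compared with vehicle-treated growth.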
A short description of assay [4]: NCI Yeast Anticancer Drug Screen. Data for the cln2 rad14 strain (AID 165).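 Also: 0% = growth equal to vehicle treated cultures.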 The settings on record: S. cerevisiae cln2 rad14 strain, hits give high values. The method in brief: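 Readout is yeast growth inhibition versus vehicle-treated controls, using a strain with cln2 and rad14 alterations exposed to compound.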
Assay [5] can be described thus: NCI Yeast Anticancer Drug Screen. Data for the bub3 strain (AID 167). The settings on record: S. cerevisiae bub3 mutant strain, hits give high values. In short, it runs like this:
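Growth of a checkpoint-deficient yeast mutant is measured after compound exposure. Values represent inhibition relative to vehicle.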

A short description of assay [6]: NCI Yeast Anticancer Drug Screen. Data for the mlh1 rad18 strain (AID 175). The settings on record: S. cerevisiae mlh1 rad18 strain growth inhibition, hits give high values. In short, it runs like this: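 Genetically defined yeast (DNA repair-deficient) exposed to compounds; growth inhibition determined relative to vehicle.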
Where [7] appears, read: at 5.0 µM (retest, dose inferred, filed as 0.5).
[8] abbreviates: at 50.0 µM (retest, dose inferred, filed as 5.0).

The panel holds about 79,000 compounds, 15% with a hit somewhere; the sample as a whole holds those more often. A number with no mark means an inactive call. Activity calls are given as the source filed them. Rule as the data show it: active = growth inhibition above about 70%; inactive = the rest.

As for `[O-]c1c2cc(-[n+]3c(-c4ccccc4)cc(-c4ccccc4)cc3-c3ccccc3)cc1CO[C@@H](c1ccccc1)[C@H](c1ccccc1)OCc1cccc(n1)CO[C@@H](c1ccccc1)[C@H](c1ccccc1)OC2`, the growth inhibition in assay [1] (setting [7]) was 98% (active); in assay [1] (setting [8]), 96% (active); in assay [1] (at 50.0 µM), 87.2% (active); in assay [2] (setting [7]), 98% (active); in assay [2] (setting [8]) it was 98% (active); in assay [2] (at 50.0 µM), 90.8% (active). Further, the growth inhibition in assay [3] (setting [7]) was 100% (active); in assay [3] (setting [8]), 98% (active); in assay [3] (at 50.0 µM), 90.5% (active); in assay [4] (setting [7]), 97% (active); in assay [4] (setting [8]) it was 98% (active); in assay [4] (at 50.0 µM), 90.2% (active). The growth inhibition in assay [5] (setting [7]) was 99% (active); in assay [5] (setting [8]) it was 99% (active); in assay [5] (at 50.0 µM) it was 89.3% (active); in assay [6] (setting [7]), 98% (active); in assay [6] (setting [8]) it was 97% (active); in assay [6] (at 50.0 µM), 86.7% (active).

On to `COc1ccc(/C(Cl)=C(\C=O)c2ccc(Cl)cc2)cc1OC`, for which the growth inhibition is 6% in assay [1] (setting [7]); 61% in assay [1] (setting [8]); 4.15% in assay [1] (at 50.0 µM); -8% in assay [2] (setting [7]); 35% in assay [2] (setting [8]); 13.4% in assay [2] (at 50.0 µM). Also, the growth inhibition in assay [3] (setting [7]) was -17%; in assay [3] (setting [8]), 56%; in assay [3] (at 50.0 µM), 21.6%; in assay [4] (setting [7]), 7%; in assay [4] (setting [8]), 49%; in assay [4] (at 50.0 µM) it was 0.1%. In addition, the growth inhibition was 4% in assay [5] (setting [7]); 70% (active) in assay [5] (setting [8]); 13.6% in assay [5] (at 50.0 µM); -5% in assay [6] (setting [7]); 68% in assay [6] (setting [8]); 24.1% in assay [6] (at 50.0 µM).

Turning to `O=C(O)C1C(Br)(c2ccccc2)C1(Br)c1ccccc1` (stereo not given), the growth inhibition was 47% in assay [1] (setting [7]); 90% (active) in assay [1] (setting [8]); 90.7% (active) in assay [1] (at 50.0 µM); -1% in assay [2] (setting [7]); 30% in assay [2] (setting [8]); 17.7% in assay [2] (at 50.0 µM). Moreover, the growth inhibition in assay [3] (setting [7]) was 9%; in assay [3] (setting [8]) it was 70% (active); in assay [3] (at 50.0 µM), 69%; in assay [4] (setting [7]), 25%; in assay [4] (setting [8]), 93% (active); in assay [4] (at 50.0 µM), 83.8% (active). Also, the growth inhibition in assay [5] (setting [7]) was -3%; in assay [5] (setting [8]), 10%; in assay [5] (at 50.0 µM), 7.05%; in assay [6] (setting [7]) it was -8%; in assay [6] (setting [8]) it was 55%; in assay [6] (at 50.0 µM), 59.9%.

With `C[C@]12CC[C@@H]3c4ccc(O)cc4CC[C@H]3[C@@H]1CC[C@@H]2NCCCCCCO`, the growth inhibition is 21% in assay [1] (setting [7]); 25% in assay [1] (setting [8]); 14.6% in assay [1] (at 50.0 µM); 18% in assay [2] (setting [7]); 19% in assay [2] (setting [8]); 48.6% in assay [2] (at 50.0 µM). Besides, the growth inhibition was 18% in assay [3] (setting [7]); 38% in assay [3] (setting [8]); 34.4% in assay [3] (at 50.0 µM); 26% in assay [4] (setting [7]); 31% in assay [4] (setting [8]); -13.2% in assay [4] (at 50.0 µM). Also, the growth inhibition is 15% in assay [5] (setting [7]); 34% in assay [5] (setting [8]); -6.1% in assay [5] (at 50.0 µM); 21% in assay [6] (setting [7]); 37% in assay [6] (setting [8]); -3.2% in assay [6] (at 50.0 µM).

Regarding `C[C@@H]1CN(CC2COc3ccccc3O2)[C@@H](C)CN1CC1COc2ccccc2O1` (stereo not given in full), the growth inhibition is 63% in assay [1] (setting [7]); 80% (active) in assay [1] (setting [8]); 86.8% (active) in assay [1] (at 50.0 µM); 74% (active) in assay [2] (setting [7]); 86% (active) in assay [2] (setting [8]); 84.3% (active) in assay [2] (at 50.0 µM). Further, the growth inhibition in assay [3] (setting [7]) was 84% (active); in assay [3] (setting [8]), 98% (active); in assay [3] (at 50.0 µM), 97.4% (active); in assay [4] (setting [7]) it was 52%; in assay [4] (setting [8]), 65%; in assay [4] (at 50.0 µM), 92.8% (active). Besides, the growth inhibition was 52% in assay [5] (setting [7]); 77% (active) in assay [5] (setting [8]); 84.7% (active) in assay [5] (at 50.0 µM); 82% (active) in assay [6] (setting [7]); 94% (active) in assay [6] (setting [8]); 94.5% (active) in assay [6] (at 50.0 µM).

As for `CC(C)c1ccc2c(c1)CC[C@H]1[C@](C)(CN)CCC[C@]21C`, the growth inhibition is 3% in assay [1] (setting [7]); 98% (active) in assay [1] (setting [8]); 98.8% (active) in assay [1] (at 50.0 µM); 2% in assay [2] (setting [7]); 98% (active) in assay [2] (setting [8]); 89.2% (active) in assay [2] (at 50.0 µM). The growth inhibition in assay [3] (setting [7]) was 11%; in assay [3] (setting [8]) it was 99% (active); in assay [3] (at 50.0 µM), 99.7% (active); in assay [4] (setting [7]), 3%; in assay [4] (setting [8]), 97% (active); in assay [4] (at 50.0 µM), 91.8% (active). Moreover, the growth inhibition in assay [5] (setting [7]) is 7%; in assay [5] (setting [8]) it was 99% (active); in assay [5] (at 50.0 µM), 90% (active); in assay [6] (setting [7]), -9%; in assay [6] (setting [8]), 98% (active); in assay [6] (at 50.0 µM), 98.4% (active).

`CCOc1ccc2nc(C)cc(C)c2c1`: the growth inhibition in assay [1] (setting [7]) was -1%; in assay [1] (setting [8]), 75% (active); in assay [1] (at 50.0 µM), 26.6%; in assay [2] (setting [7]), -23%; in assay [2] (setting [8]) it was 31%; in assay [2] (at 50.0 µM), -13.4%. The growth inhibition is -7% in assay [3] (setting [7]); 60% in assay [3] (setting [8]); -0.25% in assay [3] (at 50.0 µM); 1% in assay [4] (setting [7]); 2% in assay [4] (setting [8]); 34.5% in assay [4] (at 50.0 µM). The growth inhibition in assay [5] (setting [7]) was -8%; in assay [5] (setting [8]), 63%; in assay [5] (at 50.0 µM), -17.2%; in assay [6] (setting [7]) it was -4%; in assay [6] (setting [8]), 63%; in assay [6] (at 50.0 µM) it was 38.6%.

In the case of `CCOC(=O)Nc1cc2c(c(N)n1)N=C(c1ccccc1)CN2`, the growth inhibition in assay [1] (setting [7]) is 6%; in assay [1] (setting [8]) it was 34%; in assay [1] (at 50.0 µM), 36.3%; in assay [2] (setting [7]), -25%; in assay [2] (setting [8]), 35%; in assay [2] (at 50.0 µM), -3.7%. For the same compound, the growth inhibition in assay [3] (setting [7]) was -13%; in assay [3] (setting [8]) it was 89% (active); in assay [3] (at 50.0 µM) it was 37.2%; in assay [4] (setting [7]), 11%; in assay [4] (setting [8]) it was 33%; in assay [4] (at 50.0 µM), 17.9%. Besides, the growth inhibition in assay [5] (setting [7]) was 22%; in assay [5] (setting [8]), 80% (active); in assay [5] (at 50.0 µM) it was 47.1%; in assay [6] (setting [7]) it was 10%; in assay [6] (setting [8]) it was 52%; in assay [6] (at 50.0 µM), 18.1%.

For `O=C1c2ccc(O)cc2C(=O)c2c1ccc(O)c2O`, the growth inhibition was 28% in assay [1] (setting [7]); 97% (active) in assay [1] (setting [8]); 76% (active) in assay [1] (at 50.0 µM); 26% in assay [2] (setting [7]); 95% (active) in assay [2] (setting [8]); 67.3% in assay [2] (at 50.0 µM). The growth inhibition in assay [3] (setting [7]) was 46%; in assay [3] (setting [8]), 96% (active); in assay [3] (at 50.0 µM), 83% (active); in assay [4] (setting [7]), 9%; in assay [4] (setting [8]), 73% (active); in assay [4] (at 50.0 µM), 41.3%. In addition, the growth inhibition in assay [5] (setting [7]) was 37%; in assay [5] (setting [8]), 94% (active); in assay [5] (at 50.0 µM), 76.9% (active); in assay [6] (setting [7]), 45%; in assay [6] (setting [8]), 97% (active); in assay [6] (at 50.0 µM), 77.4% (active).

In the case of `O=C(OCc1ccc2c(c1)OCO2)c1ccc(Cl)cc1`, the growth inhibition was 19% in assay [1] (setting [7]); 23% in assay [1] (setting [8]); -0.55% in assay [1] (at 50.0 µM); -4% in assay [2] (setting [7]); 68% in assay [2] (setting [8]); -4.55% in assay [2] (at 50.0 µM). The growth inhibition in assay [3] (setting [7]) was 9%; in assay [3] (setting [8]), 46%; in assay [3] (at 50.0 µM) it was -6.3%; in assay [4] (setting [7]) it was -43%; in assay [4] (setting [8]), -7%; in assay [4] (at 50.0 µM), 0.05%. Also, the growth inhibition in assay [5] (setting [7]) is -1%; in assay [5] (setting [8]), 61%; in assay [5] (at 50.0 µM) it was 13.9%; in assay [6] (setting [7]), 4%; in assay [6] (setting [8]) it was 57%; in assay [6] (at 50.0 µM), -19.6%.
